# From patent US20060069055, “Delivery of polynucleotides” (published 2006)
# Target: NF-kB p50/p50 homodimer (Homo sapiens, UniProt P19838 P19838:1-433)
# Assay: EMSA; Table 3 gives 92 for PO
# Details: protein: extract; tags: nuclear extract of LPS-stimulated THP-1 cells; chain copies: 2 stated; dsDNA, one strand shown
# Excerpt: The EMSA assay was employed to characterize oligonucleotide decoys for the NF-κB transcription factor. […] Using the above modified oligonucleotides to compete for binding for the above-mentioned NF-κB family members, it was possible to compare the binding affinity of these oligonucleotides against the high affinity radiolabeled probe and each other. This assay has also enabled the design of a decoy which selectively binds particular members of the NF-κB family. By using increasing concentrations of various oligonucleotides, it was observed that, by deleting or changing targeted residues in the binding site, it was possible to specifically decrease the binding of the decoy molecule to p50/p50 homodimers, while retaining the affinity for p65/p50 and cRel/p50 heterodimers.
# The NF-κB gel shift assays (EMSA) were performed as follows. A double-stranded oligonucleotide containing a consensus NF-κB binding site (5′ […].GGC 3′) (SEQ ID NO: 26) was end-labeled with γ³²P-ATP using T4 Polynucleotide Kinase (Promega). […] The dried gels were imaged and quantitated using a Typhoon 8600 Phosphorlmager (Amersham) and ImageQuant software. […]
# NF-kB p50/p50 homodimer, sequence (P19838 1-433, one chain of several): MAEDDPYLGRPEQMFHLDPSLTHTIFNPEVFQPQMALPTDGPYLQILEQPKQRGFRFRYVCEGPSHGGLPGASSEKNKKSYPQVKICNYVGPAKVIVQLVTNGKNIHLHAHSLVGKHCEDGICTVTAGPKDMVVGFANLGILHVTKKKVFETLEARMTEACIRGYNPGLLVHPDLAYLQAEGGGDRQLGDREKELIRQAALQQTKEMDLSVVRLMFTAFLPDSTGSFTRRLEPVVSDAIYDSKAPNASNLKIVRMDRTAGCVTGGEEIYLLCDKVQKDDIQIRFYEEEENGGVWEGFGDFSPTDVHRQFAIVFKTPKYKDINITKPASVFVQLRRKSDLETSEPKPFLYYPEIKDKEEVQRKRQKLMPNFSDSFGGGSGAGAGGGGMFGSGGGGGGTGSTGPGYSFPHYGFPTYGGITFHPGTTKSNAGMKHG
row,Sequence,IC50 [fold molar excess]
1,AGTTGAGGACTTTCCAGGC,96
